The structures appear in SMILES notation. The campaign covered roughly 2,200 compounds. About 1,400 (64%) were called active.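 How the source made its calls: active means luminescence in either replicate above plate mean of wells with a partly effective reference agonist dose plus 3 SD; inactive means the rest.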 The set was probably picked from earlier hits. Only a selection was taken, and actives are over-represented in it overall.

The assay is described as follows: effects on beta-adrenoceptor cAMP reporter signal – cell-based, secondary assay 2, luminescence, counter-screen for D1 allosteric modulator project, confirmation (AID 647).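 Further: isoproterenol raises cAMP through native beta-adrenoceptor Gs so signal bypasses D1; raw luminescence counts from the Envision reader with one value per duplicate well.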 As to conditions: HEK293 D1 CRE-luciferase, isoproterenol EC30 counter-screen; at 10 µM; hits give high values. A general note: The purpose of a counterscreen is to sort out artefacts and off-target activity.
Take `CCC(=NCc1ccco1)c1c(O)n(Cc2ccccc2)c(=O)[nH]c1=O`: the luminescence was 3640 (active).

The values are drawn from PubChem BioAssay AID647 (Vanderbilt High Throughput Screening Facility, 2007).
